Compounds without any hit were thinned out: in the full panel of roughly 79,000, 15% have a hit. A number with no mark means an inactive call. Activity calls are given as the source filed them. No stated cut-off is given here; in the data, active means growth inhibition above about 70%; inactive means the rest.
Legend:
[1] = NCI Yeast Anticancer Drug Screen. Data for the rad50 strain (AID 155);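 further: 0% = growth of vehicle-only cultures of the same strain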; conditions: S. cerevisiae rad50 strain growth inhibition, active compounds read high
Summary of the method: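 A DNA repair-deficient yeast mutant serves as the test organism; compound-induced growth inhibition is calculated against vehicle-treated cells.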

[2] = NCI Yeast Anticancer Drug Screen. Data for the mec2-1 strain (AID 157); conditions: S. cerevisiae mec2-1 strain, active compounds read high
Summary of the method: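 Growth inhibition is read against vehicle-treated controls after compound exposure of the mec2-1 yeast strain, which is defective in DNA damage repair or cell cycle control.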

[3] = NCI Yeast Anticancer Drug Screen. Data for the sgs1 mgt1 strain (AID 161);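 further: 0% = growth of cultures given vehicle only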; conditions: S. cerevisiae sgs1 mgt1 strain, active compounds read high
Summary of the method: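 Growth of a repair-deficient yeast mutant was monitored after compound treatment and expressed as inhibition relative to vehicle-treated cultures.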

[4] = NCI Yeast Anticancer Drug Screen. Data for the cln2 rad14 strain (AID 165);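 further: 0% = growth equal to vehicle treated cultures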; conditions: S. cerevisiae cln2 rad14 strain, active compounds read high
Summary of the method: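 Growth inhibition, relative to vehicle-treated controls, is the read-out. The test organism is a yeast strain with defined genetic alterations, cln2 rad14.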

[5] = NCI Yeast Anticancer Drug Screen. Data for the bub3 strain (AID 167); conditions: S. cerevisiae bub3 mutant strain, active compounds read high
Summary of the method: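 Inhibition values come from growth of compound-treated mutant yeast normalised to vehicle-treated controls.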

[6] = NCI Yeast Anticancer Drug Screen. Data for the mlh1 rad18 strain (AID 175); conditions: S. cerevisiae mlh1 rad18 strain growth inhibition, active compounds read high
Summary of the method: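 Cells of a genetically altered yeast strain, deficient in DNA damage repair, were treated with compound. Their growth was then compared with that of vehicle-treated cultures to give inhibition.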

[7] = at 5.0 µM (retest, dose inferred, filed as 0.5)
[8] = at 50.0 µM (retest, dose inferred, filed as 5.0)

Structure (SMILES)	growth inhibition [1, 7] [%]	growth inhibition [1, 8]	growth inhibition ([1]; at 50.0 µM)	growth inhibition [2, 7] [%]	growth inhibition [2, 8]	growth inhibition ([2]; at 50.0 µM)	growth inhibition [3, 7] [%]	growth inhibition [3, 8]	growth inhibition ([3]; at 50.0 µM)	growth inhibition [4, 7] [%]	growth inhibition [4, 8]	growth inhibition ([4]; at 50.0 µM)	growth inhibition [5, 7] [%]	growth inhibition [5, 8]	growth inhibition ([5]; at 50.0 µM)	growth inhibition [6, 7] [%]	growth inhibition [6, 8]	growth inhibition ([6]; at 50.0 µM)
CCOC(=O)CC(NC(=O)c1[nH]cnc1/N=N/N(C)C)C(=O)OCC (centres undefined)	-24	95% (active)	89.1% (active)	-8	97% (active)	91.5% (active)	-16	95% (active)	90.6% (active)	-11	96% (active)	91% (active)	-12	97% (active)	91.8% (active)	-24	97% (active)	78% (active)
CN(C)c1cccc(F)c1C(=O)NC(=O)Nc1ccc(Cl)cc1	2	3%	79.7% (active)	1	4%	75.7% (active)	0	7%	85.9% (active)	51	-2%	72% (active)	1	11%	83% (active)	17	-2%	91.5% (active)
CSc1ccc(/C=N/NC(N)=S)cc1	-150	-19%	91% (active)	-53	-4%	76% (active)	-65	12%	81.3% (active)	-65	-19%	43.7%	-63	-3%	86.5% (active)	-119	1%	84.7% (active)
CCNC(=S)NNC(=S)NNc1ccccc1	52	98% (active)	41.3%	63	100% (active)	38.5%	31	70% (active)	66.8%	45	63%	3.85%	36	77% (active)	60.5%	47	100% (active)	38.5%
CC(=O)c1c(CO[N+](=O)[O-])n([O-])c2ccccc2[n+]1=O	11	60%	69.4%	7	20%	13.6%	13	40%	42.5%	-1	17%	22%	-1	-4%	15.7%	1	33%	45.9%
CC(=O)Nc1ccc(C(=O)n2[nH]c(C)c(/C=C3\C(=O)C=Cc4ccccc43)c2=O)cc1	27	100% (active)	99.2% (active)	19	100% (active)	99.5% (active)	15	99% (active)	99.4% (active)	-10	99% (active)	98.7% (active)	24	100% (active)	99.2% (active)	42	99% (active)	99% (active)
COC(=O)c1c(C)cccc1C(=O)c1ccc(C)cc1C	-14	-4%	2.4%	-10	-3%	-0.1%	-4	9%	10.6%	-38	-7%	2.75%	-2	-16%	5.05%	-11	21%	23.4%
CCC(CC)(C(=O)Nc1ccc2c(c1)c(=O)c1ccccc1n2C)C(=O)Nc1ccc2c(c1)c(=O)c1ccccc1n2C	7	97% (active)	97% (active)	-3	86% (active)	77.7% (active)	-25	71% (active)	70.8% (active)	-4	75% (active)	73% (active)	-10	78% (active)	61.2%	-6	92% (active)	95.7% (active)
CCCCCCCN(CCCCCCC)CC(O)c1ccc2ccc3ccccc3c2c1 (centres undefined)	19	76% (active)	68.2%	8	73% (active)	62%	36	85% (active)	81.2% (active)	13	59%	38%	16	78% (active)	59.4%	12	78% (active)	79.2% (active)
CC(=O)Nc1ccc(/S(=N\S(=O)(=O)c2ccc(C)cc2)c2ccc(NC(C)=O)cn2)cc1 (centres undefined)	0	6%	37%	-2	1%	4.8%	0	4%	0.7%	-8	3%	73.3% (active)	-3	0%	-1.75%	-2	7%	-15.1%
Cc1ccc(S(=O)(=O)Nc2ccccc2Cl)cc1	11	95% (active)	94% (active)	11	97% (active)	77.3% (active)	7	99% (active)	96.5% (active)	6	96% (active)	88.5% (active)	5	98% (active)	94.2% (active)	13	97% (active)	93.8% (active)
Brc1cc2ccccc2c2ccccc12	11	91% (active)	75.1% (active)	-7	54%	65.2%	7	89% (active)	59.8%	11	28%	-16.1%	23	81% (active)	55.3%	41	91% (active)	40.8%
O=c1[nH]c2c([N+](=O)[O-])cc(Cl)cc2nc1/C=C(\O)c1ccccc1	17	81% (active)	49.6%	-3	65%	4.65%	7	63%	66.8%	4	59%	45.4%	16	77% (active)	-2.5%	-9	80% (active)	83.9% (active)
Cn1c(N)c(N=Nc2ccc(S(N)(=O)=O)cc2)c(=O)n(C)c1=O	0	24%	-23.8%	22	-4%	-6.75%	7	10%	-36.8%	27	8%	28.7%	6	9%	-44.8%	5	10%	-9.4%
O=C(C[n+]1ccc2ccccc2c1)c1ccc(-c2ccccc2)cc1	-5	97% (active)	98.2% (active)	-2	98% (active)	97.8% (active)	-3	97% (active)	98% (active)	-4	96% (active)	96.8% (active)	-5	98% (active)	98.5% (active)	-7	98% (active)	97.8% (active)
CCCNC(=O)OCc1ccc(NCCN(CC)CC)c2c(=O)c3ccccc3sc12	10	17%	69%	-7	-6%	-24%	-4	16%	-8.85%	13	17%	9.95%	14	10%	-31.1%	3	2%	1.05%
CC1C=C(COC(=O)Nc2ccccc2)ON1c1ccccc1 (centres undefined)	-2	97% (active)	98.2% (active)	-3	96% (active)	98% (active)	-2	97% (active)	98.2% (active)	-4	95% (active)	98.3% (active)	-8	93% (active)	98.5% (active)	-1	97% (active)	97.8% (active)
CS(=O)(=O)c1snc(N)c1C#N	11	73% (active)	40.9%	23	85% (active)	47.5%	17	80% (active)	50.6%	6	61%	-10.1%	29	89% (active)	-9.75%	18	85% (active)	68.4%
